Reference: PubChem BioAssay (EPA / NIEHS)
Results filed as inconclusive are left out. The source made the active and inactive calls. How the source made its calls, unless noted: active means hit-call score of the fitted dose curve at least 0.9, where 1 is the maximum; inconclusive means response in the unintended direction; inactive means score below 0.9.

Key:
[1] = test system: zebrafish Estrogen Receptor (ER2b), gene 317733; test: ATG_zfER2b_XSP2: Attagene TRANS-FACTORIAL Multi-Species (XSP2) HepG2 Assay for zebrafish Estrogen Receptor (ER2b) (AID 2283823);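 further: fitted upward as reporter gain over DMSO so potency reflects activation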
How it was run: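 Transcriptional induction measured as reporter mRNA (RT-PCR, fluorescent capillary electrophoresis) in transiently transfected HepG2 cells after 24 h dosing; DMSO served as negative control and baseline.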

[2] = target: Peroxisome proliferator-activated receptor gamma (Homo sapiens) (UniProt P37231); test: ATG_hPPARg_XSP2: Attagene TRANS-FACTORIAL Multi-Species (XSP2) HepG2 Assay for human Peroxisome Proliferator-activated Receptor gamma (PPARg) (AID 2283829);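 further: actives raise reporter mRNA above DMSO so AC50 reflects PPARg activation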
Sequence of Peroxisome proliferator-activated receptor gamma (Homo sapiens) (P37231 whole entry, looked up, the tested form may be a part): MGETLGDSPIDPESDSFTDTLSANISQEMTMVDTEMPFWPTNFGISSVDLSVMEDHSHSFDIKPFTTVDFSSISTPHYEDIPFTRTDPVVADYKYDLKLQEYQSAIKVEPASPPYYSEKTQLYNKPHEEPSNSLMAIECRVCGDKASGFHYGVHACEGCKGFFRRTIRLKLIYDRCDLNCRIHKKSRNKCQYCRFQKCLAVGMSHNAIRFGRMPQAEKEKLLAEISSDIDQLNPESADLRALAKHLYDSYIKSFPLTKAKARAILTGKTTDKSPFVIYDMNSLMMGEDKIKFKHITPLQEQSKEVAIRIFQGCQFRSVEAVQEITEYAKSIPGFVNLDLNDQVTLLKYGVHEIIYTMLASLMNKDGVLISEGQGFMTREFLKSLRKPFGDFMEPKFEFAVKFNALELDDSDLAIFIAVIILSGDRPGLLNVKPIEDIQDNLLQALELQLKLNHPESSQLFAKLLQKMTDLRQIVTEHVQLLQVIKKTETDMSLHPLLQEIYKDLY
How it was run: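 Human HepG2 cells carried transiently transfected Gal4 reporter units and were treated with chemical for 24 h alongside androgen-receptor stimulants (3 nM 6-alpha-fluorotestosterone, 1.5 nM norgestrel). Reporter transcripts were detected by RT-PCR with capillary electrophoresis, analysed in the positive direction against DMSO.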

[3] = target: mouse Peroxisome Proliferator-activated Receptor gamma (PPARg), Pparg (gene 19016) (UniProt P37238); test: ATG_mPPARg_XSP2: Attagene TRANS-FACTORIAL Multi-Species (XSP2) HepG2 Assay for mouse Peroxisome Proliferator-activated Receptor gamma (PPARg) (AID 2283830);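 further: hits are gains in reporter mRNA above DMSO so AC50 marks activation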
Sequence of mouse Peroxisome Proliferator-activated Receptor gamma (PPARg), Pparg (gene 19016) (P37238 whole entry, looked up, the tested form may be a part): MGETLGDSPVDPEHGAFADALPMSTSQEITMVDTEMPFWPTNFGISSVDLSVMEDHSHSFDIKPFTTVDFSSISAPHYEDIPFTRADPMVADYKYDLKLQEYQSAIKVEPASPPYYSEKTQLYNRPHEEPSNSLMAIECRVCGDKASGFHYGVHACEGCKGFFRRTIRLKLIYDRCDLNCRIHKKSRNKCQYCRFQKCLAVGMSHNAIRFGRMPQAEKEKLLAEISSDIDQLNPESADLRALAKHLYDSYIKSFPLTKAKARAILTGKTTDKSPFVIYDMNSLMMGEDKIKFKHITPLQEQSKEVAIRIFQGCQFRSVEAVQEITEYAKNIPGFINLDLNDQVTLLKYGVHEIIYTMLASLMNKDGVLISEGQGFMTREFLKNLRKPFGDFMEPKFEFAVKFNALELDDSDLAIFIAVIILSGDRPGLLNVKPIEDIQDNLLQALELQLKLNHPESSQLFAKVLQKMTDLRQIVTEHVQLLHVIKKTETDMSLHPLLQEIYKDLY
How it was run: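 HepG2 cells transiently transfected with GAL4-UAS reporter units for chimeric NR-Gal4 proteins including mouse PPARg, exposed 24 h; medium contained 3 nM 6-alpha-fluorotestosterone and 1.5 nM norgestrel. Reporter mRNA quantified by RT-PCR, HpaI digestion and capillary electrophoresis, vs DMSO.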

[4] = target: Nuclear receptor subfamily 1 group I member 2 (Mus musculus) (UniProt O54915); test: ATG_mPXR_XSP2: Attagene TRANS-FACTORIAL Multi-Species (XSP1) HepG2 Assay for mouse Pregnane X Receptor (PXR) (AID 2283831)
Sequence of Nuclear receptor subfamily 1 group I member 2 (Mus musculus) (O54915 whole entry, looked up): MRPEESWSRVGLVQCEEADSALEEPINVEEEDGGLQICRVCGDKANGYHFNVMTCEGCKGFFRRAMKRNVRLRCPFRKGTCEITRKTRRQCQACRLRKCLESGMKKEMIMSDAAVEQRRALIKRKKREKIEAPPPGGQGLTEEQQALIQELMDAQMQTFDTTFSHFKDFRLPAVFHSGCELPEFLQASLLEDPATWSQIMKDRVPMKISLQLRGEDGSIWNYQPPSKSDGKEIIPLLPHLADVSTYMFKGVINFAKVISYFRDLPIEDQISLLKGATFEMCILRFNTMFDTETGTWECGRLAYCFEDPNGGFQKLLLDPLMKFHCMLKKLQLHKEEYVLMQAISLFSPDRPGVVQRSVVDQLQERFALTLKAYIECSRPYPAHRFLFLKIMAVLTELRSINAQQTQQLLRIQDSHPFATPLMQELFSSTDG
How it was run: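 Fluorescence signals from capillary electrophoresis of RT-PCR-amplified reporter mRNA give the readout, gain-of-signal versus DMSO. Transfected HepG2 cells, 24 h dosing, medium contained 3 nM 6-alpha-fluorotestosterone and 1.5 nM norgestrel.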

[5] = target: zebrafish Thyroid Hormone Receptor alpha (TRa), thraa (gene 30670) (UniProt Q98867); test: ATG_zfTRa_XSP2: Attagene TRANS-FACTORIAL Multi-Species (XSP1) HepG2 Assay for zebrafish Thyroid Hormone Receptor alpha (TRa) (AID 2283832);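 further: actives raise zebrafish TRa-Gal4 reporter transcript above DMSO baseline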
Sequence of zebrafish Thyroid Hormone Receptor alpha (TRa), thraa (gene 30670) (Q98867 whole entry, looked up, the tested form may be a part): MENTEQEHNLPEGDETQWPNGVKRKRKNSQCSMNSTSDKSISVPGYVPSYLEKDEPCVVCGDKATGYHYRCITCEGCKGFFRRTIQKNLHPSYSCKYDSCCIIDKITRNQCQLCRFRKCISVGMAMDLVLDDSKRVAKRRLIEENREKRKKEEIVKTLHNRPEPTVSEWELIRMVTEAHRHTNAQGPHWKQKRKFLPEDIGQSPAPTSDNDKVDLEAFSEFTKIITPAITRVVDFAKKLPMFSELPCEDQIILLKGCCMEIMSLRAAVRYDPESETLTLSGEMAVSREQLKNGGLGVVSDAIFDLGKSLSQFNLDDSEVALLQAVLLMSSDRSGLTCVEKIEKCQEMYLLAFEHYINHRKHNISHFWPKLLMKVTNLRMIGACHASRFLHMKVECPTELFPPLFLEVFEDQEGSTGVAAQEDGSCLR
How it was run: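 HepG2 cells transiently transfected with multiplexed GAL4-UAS reporter units expressing chimeric NR-Gal4 proteins; 24 h after dosing, reporter mRNA measured by RT-PCR, FAM labelling, HpaI digestion and capillary electrophoresis; gain of signal versus DMSO baseline.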

[6] = test system: zebrafish Peroxisome Proliferator-activated Receptor gamma (PPARg), gene 557037; test: ATG_zfPPARg_XSP2: Attagene TRANS-FACTORIAL Multi-Species (XSP2) HepG2 Assay for zebrafish Peroxisome Proliferator-activated Receptor gamma (PPARg) (AID 2283833);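 further: actives increase reporter signal over DMSO so AC50 reflects activation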
How it was run: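 HepG2, transient MRTU transfection, 24 h compound; zfPPARg-GAL4 reporter mRNA by RT-PCR + capillary electrophoresis; gain-of-signal vs DMSO.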

[7] = test system: turtle Thyroid Hormone Receptor, alpha (TRa), gene 101949057; test: ATG_trTRa_XSP2: Attagene TRANS-FACTORIAL Multi-Species (XSP1) HepG2 Assay for turtle Thyroid Hormone Receptor, alpha (TRa) (AID 2283834);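 further: hits raise reporter mRNA over the DMSO baseline so AC50 marks activators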
How it was run: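 Multiplexed TRANS reporter assay; HepG2 carrying NR-Gal4 constructs treated 24 h. mRNA of the GAL4-UAS reporter quantified via labelled RT-PCR fragments on a genetic analyzer, vs DMSO negative control.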

[8] = ATG_M_61_XSP2: Attagene TRANS-FACTORIAL Multi-Species (XSP2) HepG2 Assay for M61 Transcription Factor (Internal Marker) (AID 2283835; active means hit-call score of the fitted dose curve at least 0.9, where 1 is the maximum; inactive means score below 0.9;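 further: active means a rise in signal above the DMSO baseline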)
How it was run: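 HepG2 cells transiently transfected with multiple GAL4-UAS reporter units; reporter mRNA measured 24 h after dosing by RT-PCR, fluorescent labelling and capillary electrophoresis. Medium contained 3 nM 6-alpha-fluorotestosterone and 1.5 nM norgestrel; internal marker, DMSO baseline.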

[9] = target: zebrafish Thyroid Hormone Receptor beta (TRb), thrb (gene 30607) (UniProt Q9PVE4); test: ATG_zfTRb_XSP2: Attagene TRANS-FACTORIAL Multi-Species (XSP1) HepG2 Assay for zebrafish Thyroid Hormone Receptor beta (TRb) (AID 2283836);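 on AC50: potency for induction of reporter signal above DMSO so agonist direction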
Sequence of zebrafish Thyroid Hormone Receptor beta (TRb), thrb (gene 30607) (Q9PVE4 whole entry, looked up, the tested form may be a part): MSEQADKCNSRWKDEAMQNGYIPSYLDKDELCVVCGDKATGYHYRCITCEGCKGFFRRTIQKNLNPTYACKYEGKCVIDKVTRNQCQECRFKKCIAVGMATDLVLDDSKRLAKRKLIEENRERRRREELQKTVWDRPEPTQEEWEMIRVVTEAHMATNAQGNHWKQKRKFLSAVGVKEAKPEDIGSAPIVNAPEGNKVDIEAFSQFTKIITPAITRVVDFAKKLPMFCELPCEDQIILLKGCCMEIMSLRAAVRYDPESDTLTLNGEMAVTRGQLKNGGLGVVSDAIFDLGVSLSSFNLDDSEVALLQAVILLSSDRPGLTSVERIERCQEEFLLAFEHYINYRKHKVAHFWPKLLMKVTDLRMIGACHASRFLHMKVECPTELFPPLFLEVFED
How it was run: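 HepG2 cells transiently transfected with multiplexed GAL4-UAS reporter units expressing chimeric NR-Gal4 proteins; read 24 h after dosing. Reporter mRNA quantified by RT-PCR, 6-FAM labelling, HpaI digest and capillary electrophoresis; gain of signal fitted relative to DMSO.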

[10] = target: human Thyroid hormone Receptor alpha (TRa), THRA (gene 7067) (UniProt P10827); test: ATG_hTRa_XSP2: Attagene TRANS-FACTORIAL Multi-Species (XSP2) HepG2 Assay for human Thyroid hormone Receptor alpha (TRa) (AID 2283838)
Sequence of human Thyroid hormone Receptor alpha (TRa), THRA (gene 7067) (P10827 whole entry, looked up, the tested form may be a part): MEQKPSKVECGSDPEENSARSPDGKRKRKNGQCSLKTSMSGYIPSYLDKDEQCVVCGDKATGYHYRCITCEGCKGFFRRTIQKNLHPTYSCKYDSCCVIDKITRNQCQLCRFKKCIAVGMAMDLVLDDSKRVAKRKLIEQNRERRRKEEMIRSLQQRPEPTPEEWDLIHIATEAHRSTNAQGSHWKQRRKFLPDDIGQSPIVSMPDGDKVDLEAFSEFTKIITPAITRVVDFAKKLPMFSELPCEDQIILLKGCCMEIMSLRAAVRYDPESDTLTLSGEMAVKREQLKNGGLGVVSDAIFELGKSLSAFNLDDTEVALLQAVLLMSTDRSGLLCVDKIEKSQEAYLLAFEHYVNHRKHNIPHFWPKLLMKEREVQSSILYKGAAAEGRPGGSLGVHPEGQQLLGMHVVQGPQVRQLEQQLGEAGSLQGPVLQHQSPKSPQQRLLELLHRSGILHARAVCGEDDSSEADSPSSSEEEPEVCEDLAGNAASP
How it was run: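 HepG2 cells transiently transfected with multiplexed GAL4-UAS reporter units and exogenous NR-GAL4 chimeras; 24 h chemical exposure with 3 nM 6-alpha-fluorotestosterone and 1.5 nM norgestrel present. Reporter mRNA measured by RT-PCR, FAM labelling, HpaI digestion, capillary electrophoresis; gain-of-signal versus DMSO.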

[11] = target: Estrogen receptor beta (Homo sapiens) (UniProt Q92731); test: ATG_hERb_XSP2: Attagene TRANS-FACTORIAL Multi-Species (XSP2) HepG2 Assay for human Estrogen Receptor (ERb) (AID 2283813);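 further: actives raise reporter mRNA above DMSO so AC50 reflects agonist induction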
Sequence of Estrogen receptor beta (Homo sapiens) (Q92731 whole entry, looked up, the tested form may be a part): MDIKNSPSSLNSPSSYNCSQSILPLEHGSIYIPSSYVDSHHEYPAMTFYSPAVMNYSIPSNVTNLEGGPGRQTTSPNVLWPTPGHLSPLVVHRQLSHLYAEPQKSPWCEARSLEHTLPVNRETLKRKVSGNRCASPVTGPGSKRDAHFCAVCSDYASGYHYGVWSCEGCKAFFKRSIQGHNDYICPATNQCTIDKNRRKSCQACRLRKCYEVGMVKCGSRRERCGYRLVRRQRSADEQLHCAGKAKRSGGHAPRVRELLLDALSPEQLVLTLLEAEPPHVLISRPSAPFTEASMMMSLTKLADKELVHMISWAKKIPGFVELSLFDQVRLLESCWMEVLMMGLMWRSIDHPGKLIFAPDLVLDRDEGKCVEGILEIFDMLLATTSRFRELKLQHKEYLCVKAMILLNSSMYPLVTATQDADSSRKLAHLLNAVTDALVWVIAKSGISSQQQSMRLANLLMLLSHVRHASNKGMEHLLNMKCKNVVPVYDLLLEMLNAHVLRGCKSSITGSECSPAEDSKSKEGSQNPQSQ
How it was run: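 HepG2 cells transiently transfected with GAL4-UAS reporter units and chimeric human ERb-Gal4, 24 h exposure. Reporter mRNA quantified by RT-PCR with FAM labelling, HpaI digestion and capillary electrophoresis; gain of signal versus DMSO.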

[12] = target: zebrafish Estrogen Receptor (ER1), esr1 (gene 259252) (UniProt P57717); test: ATG_zfER1_XSP2: Attagene TRANS-FACTORIAL Multi-Species (XSP2) HepG2 Assay for zebrafish Estrogen Receptor (ER1) (AID 2283816)
Sequence of zebrafish Estrogen Receptor (ER1), esr1 (gene 259252) (P57717 whole entry, looked up, the tested form may be a part): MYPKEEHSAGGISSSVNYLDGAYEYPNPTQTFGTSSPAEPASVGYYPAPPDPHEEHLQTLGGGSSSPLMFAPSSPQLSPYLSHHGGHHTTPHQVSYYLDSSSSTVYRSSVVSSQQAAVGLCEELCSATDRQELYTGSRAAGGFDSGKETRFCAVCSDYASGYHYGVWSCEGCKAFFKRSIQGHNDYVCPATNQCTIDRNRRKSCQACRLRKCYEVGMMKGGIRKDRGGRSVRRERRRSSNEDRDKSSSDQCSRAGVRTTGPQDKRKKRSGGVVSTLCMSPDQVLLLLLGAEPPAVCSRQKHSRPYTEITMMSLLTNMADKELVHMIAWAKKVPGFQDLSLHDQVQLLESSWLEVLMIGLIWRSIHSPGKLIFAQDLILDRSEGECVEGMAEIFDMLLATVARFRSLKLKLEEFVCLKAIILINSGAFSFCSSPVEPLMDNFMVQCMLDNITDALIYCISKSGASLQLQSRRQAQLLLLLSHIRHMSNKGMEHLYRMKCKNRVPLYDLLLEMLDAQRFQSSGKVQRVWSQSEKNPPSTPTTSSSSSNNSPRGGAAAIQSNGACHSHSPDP
How it was run: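 HepG2 cells transiently transfected with a GAL4-UAS reporter and a chimeric zebrafish ER1-Gal4 construct, dosed 24 h. Reporter mRNA quantified by RT-PCR, labelling, HpaI digestion and capillary electrophoresis, relative to DMSO.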

[13] = target: chicken Estrogen Receptor (ERa), ESR1 (gene 396099) (UniProt P06212); test: ATG_chERa_XSP2: Attagene TRANS-FACTORIAL Multi-Species (XSP2) HepG2 Assay for chicken Estrogen Receptor (ERa) (AID 2283817);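 further: actives raise reporter signal above DMSO so AC50 reflects ER activation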
How it was run: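 Transiently transfected HepG2 cells expressing chimeric chicken ERa-GAL4 reporter units, dosed 24 h with 3 nM 6-alpha-fluorotestosterone and 1.5 nM norgestrel present. Reporter mRNA measured by RT-PCR and capillary electrophoresis; gain-of-signal fitted relative to DMSO.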

[14] = test system: zebrafish Estrogen Receptor (ER2a), gene 317734; test: ATG_zfER2a_XSP2: Attagene TRANS-FACTORIAL Multi-Species (XSP2) HepG2 Assay for zebrafish Estrogen Receptor (ER2a) (AID 2283818);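 further: hits raise reporter mRNA so AC50 reflects activation of zebrafish ER2a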
How it was run: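 HepG2 cells transiently transfected with GAL4-UAS reporter units and chimeric zebrafish ER2a-Gal4, exposed 24 h; medium contains 3 nM 6-alpha-fluorotestosterone and 1.5 nM norgestrel. Reporter mRNA quantified by RT-PCR, HpaI digestion, capillary electrophoresis; gain versus DMSO.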

[15] = test system: frog Estrogen Receptor (ER), gene 398734; test: ATG_frER1_XSP2: Attagene TRANS-FACTORIAL Multi-Species (XSP2) HepG2 Assay for frog Estrogen Receptor (ER) (AID 2283821);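 further: hits raise reporter mRNA above DMSO baseline so potency means agonist or activator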
How it was run: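 HepG2 cells transiently transfected with GAL4-UAS reporter units expressing a chimeric frog ER-Gal4 protein; 24 h exposure. Reporter mRNA quantified by RT-PCR, fluorescent labelling and capillary electrophoresis; gain of signal fitted against DMSO baseline.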

[16] = target: Estrogen receptor (Homo sapiens) (UniProt P03372); test: ATG_hERa_XSP2: Attagene TRANS-FACTORIAL Multi-Species (XSP2) HepG2 Assay for human Estrogen Receptor (ERa) (AID 2283827)
Sequence of Estrogen receptor (Homo sapiens) (P03372 whole entry, looked up, the tested form may be a part): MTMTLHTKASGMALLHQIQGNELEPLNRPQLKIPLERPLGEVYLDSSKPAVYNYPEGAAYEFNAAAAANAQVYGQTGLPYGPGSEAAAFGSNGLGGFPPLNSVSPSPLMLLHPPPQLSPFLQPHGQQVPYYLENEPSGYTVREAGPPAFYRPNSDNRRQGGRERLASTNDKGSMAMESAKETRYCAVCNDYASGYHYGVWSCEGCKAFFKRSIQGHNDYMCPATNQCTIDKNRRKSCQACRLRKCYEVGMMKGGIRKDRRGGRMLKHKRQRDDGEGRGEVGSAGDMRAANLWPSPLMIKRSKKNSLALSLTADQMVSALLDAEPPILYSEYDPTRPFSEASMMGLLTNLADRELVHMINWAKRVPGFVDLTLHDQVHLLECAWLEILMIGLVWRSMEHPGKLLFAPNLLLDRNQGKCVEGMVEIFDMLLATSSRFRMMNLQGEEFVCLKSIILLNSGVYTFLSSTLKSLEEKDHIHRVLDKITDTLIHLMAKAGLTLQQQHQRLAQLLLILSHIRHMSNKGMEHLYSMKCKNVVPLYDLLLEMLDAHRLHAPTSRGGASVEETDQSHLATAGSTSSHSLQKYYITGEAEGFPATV
How it was run: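 HepG2 cells transiently transfected with multiplexed GAL4-UAS reporters driven by chimeric receptor-Gal4 proteins, dosed 24 h with 3 nM 6-alpha-fluorotestosterone and 1.5 nM norgestrel present. Reporter mRNA by RT-PCR and capillary electrophoresis; gain-of-signal fit versus DMSO.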

[17] = test system: frog Estrogen Receptor (ER2), gene 100174814; test: ATG_frER2_XSP2: Attagene TRANS-FACTORIAL Multi-Species (XSP2) HepG2 Assay for frog Estrogen Receptor (ER2) (AID 2283828)
How it was run: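 HepG2 cells transiently transfected with multiplexed GAL4-UAS reporter units expressing chimeric frog ER2–Gal4 protein; reporter mRNA measured 24 h after chemical dosing by RT-PCR, fluorescent labeling and capillary electrophoresis. Gain-of-signal fitted relative to DMSO baseline.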

Measured: AC50

CCN(CC)C(=S)SSC(=S)N(CC)CC
inactive: [1] | [5] | [6] | [7] | [8] | [9] | [10]
active: [2] 34.9 µM | [3] 42.9 µM | [4] 5.57 µM

CC(C)C(=O)Nc1ccc([N+](=O)[O-])c(C(F)(F)F)c1
inactive: [11] | [12] | [13] | [14] | [17] | [5] | [6] | [8]
active: [15] 26.3 µM | [1] 70.8 µM | [16] 27.2 µM | [2] 53.9 µM | [3] 82.6 µM | [4] 100 µM | [7] 35.9 µM | [9] 65.2 µM | [10] 50.1 µM
